# Assay outcomes (PubChem)
# KCNK3 block: human KCNK3 channel inhibitors, primary screen, CHO cells, FluxOR thallium flux, B-score. Potassium channel subfamily K member 3 (Homo sapiens), O14649. FluxOR fluorescence; stronger effect = lower value. 340,000 tested, 0.84% active. AID 602410, 2012. B-score at 10 µM;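 active = B-score under library mean minus 4 SD, starting fluorescence ratio at most library mean plus 5 SD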;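 note: more negative B-score means stronger inhibition of thallium flux through KCNK3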
# TMEM16A act: TMEM16A chloride channel activators or potentiators, primary screen, cell-based, HTS; AID 623877, 2012; HEK293 TMEM16A/YFP-H148Q/I152L, iodide quench fluorescence; stronger effect = lower value; 340,000 tested, 0.3% active; Anoctamin-1 (Mus musculus), Q8BHY3; B-score at 10 µM;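 active = fluorescence-ratio B-score plate-corrected deviation score at least 3 library SD below zero, with starting fluorescence score within 5 deviations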;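 note: channel opened by trigger with iodide after compound preincubation; score built on the fluorescence ratio of max minus min over baseline; more negative score means more quench and so TMEM16A activation or potentiation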
# Target sequence (Q8BHY3 whole entry, looked up): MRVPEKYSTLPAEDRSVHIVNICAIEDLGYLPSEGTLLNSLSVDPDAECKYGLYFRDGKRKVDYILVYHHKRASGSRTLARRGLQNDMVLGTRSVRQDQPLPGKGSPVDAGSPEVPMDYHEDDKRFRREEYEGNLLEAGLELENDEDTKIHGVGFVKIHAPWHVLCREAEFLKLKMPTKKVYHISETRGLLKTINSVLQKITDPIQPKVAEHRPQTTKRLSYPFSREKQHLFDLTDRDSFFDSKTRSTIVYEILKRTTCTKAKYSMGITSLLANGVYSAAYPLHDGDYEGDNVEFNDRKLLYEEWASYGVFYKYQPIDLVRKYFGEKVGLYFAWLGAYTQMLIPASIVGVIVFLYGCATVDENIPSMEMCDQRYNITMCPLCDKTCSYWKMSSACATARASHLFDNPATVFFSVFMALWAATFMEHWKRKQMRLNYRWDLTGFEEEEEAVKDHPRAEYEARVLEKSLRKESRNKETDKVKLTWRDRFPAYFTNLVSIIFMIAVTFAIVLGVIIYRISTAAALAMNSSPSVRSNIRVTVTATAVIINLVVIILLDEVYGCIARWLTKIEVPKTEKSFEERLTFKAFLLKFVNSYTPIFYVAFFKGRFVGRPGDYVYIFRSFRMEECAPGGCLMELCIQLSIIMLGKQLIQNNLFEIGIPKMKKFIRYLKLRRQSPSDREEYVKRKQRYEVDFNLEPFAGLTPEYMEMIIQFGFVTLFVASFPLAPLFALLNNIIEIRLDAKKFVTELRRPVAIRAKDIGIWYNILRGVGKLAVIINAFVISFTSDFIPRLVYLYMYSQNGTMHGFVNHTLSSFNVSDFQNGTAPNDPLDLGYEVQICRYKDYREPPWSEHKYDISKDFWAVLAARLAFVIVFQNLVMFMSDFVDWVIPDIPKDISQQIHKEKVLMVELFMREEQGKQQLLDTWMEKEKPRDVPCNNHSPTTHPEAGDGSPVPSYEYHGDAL
# KCNK9 inh: KCNK9 potassium channel inhibitors, primary screen, HEK293 cells, thallium flux | 310,000 tested, 1.2% active | AID 488922, 2010 | B-score at 10 µM | FluxOR thallium flux fluorescence; stronger effect = lower value | Potassium channel subfamily K member 9 (Homo sapiens), Q9NPC2;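 active = ratio B-score over 3 SD below the library mean, with starting fluorescence within 5 SD of its mean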;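 note: negative B-score means less thallium flux so channel inhibition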
# TMEM16A inh: TMEM16A chloride channel inhibitors, primary screen, cell-based, HTS | Anoctamin-1 (Mus musculus), Q8BHY3 | HEK293 TMEM16A/YFP iodide influx fluorescence, ionomycin | normalized B-score (activity score, 25-100; higher = stronger inhibition) at 10 µM | 310,000 tested, 1.2% active;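 active = ratio plate-corrected score three or more library SD toward inhibition, starting fluorescence score within five deviations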;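 note: score derived from kinetic fluorescence span divided by baseline fluorescence per well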
# Kir21 block: inhibitors of mouse Kir2.1 inward-rectifier potassium channel | Inward rectifier potassium channel 2 (Mus musculus), P35561 | HEK293-Kir2.1, FluxOR thallium flux fluorescence; stronger effect = lower value | B-score at 10 µM | 310,000 tested, 0.85% active;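 active = fluorescence ratio B-score at or below minus 3 SD of library scores, with starting-brightness B-score within 2 SD, cut at about -4.2 in these data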;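 note: channel flux triggered by added potassium and thallium sulfate stimulus; B-score of peak minus minimum fluorescence over baseline after thallium stimulus; more negative B-score means stronger Kir2.1 block with less thallium influx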
# KCNK9 inh conf: KCNK9 potassium channel inhibitors, confirmation, HEK293 cells, thallium flux, duplicate; shares compounds with KCNK9 inh; FluxOR thallium flux fluorescence; inhibition, % at 10 µM; 4,900 tested, 43% active;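 active = thallium signal inhibited by more than 5 SD of the compound-free buffer control wells, on both duplicate plates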;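 note: 0% = assay buffer control wells without compound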
# Kir21 sel: mouse Kir2.1 channel inhibition, confirmation, selectivity assay for KCNK9 modulator project, cell-based, HEK293, thallium flux. Kir2.1 cells, FluxOR thallium flux fluorescence. AID 492993, 2010. shares compounds with KCNK9 inh. inhibition, % at 10 µM. 4,900 tested, 4% active;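 active = thallium signal drop more than 5 SD beyond the mean of the no-compound control wells, seen in both duplicate plates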;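 note: signal is fluorescence rise after thallium addition divided by baseline fluorescence; plate controls were assay buffer only for no effect and full block by chlorpromazine control for full effect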
# KCNK9 uninduced: thallium flux in non-induced HEK293 cells, confirmation, counter-screen for KCNK9 inhibitor project, cell-based, second counter screen, non-induced KCNK9-HEK293; shares compounds with KCNK9 inh; FluxOR thallium flux; inhibition, % at 10 µM; 4,900 tested, 40% active; AID 492997, 2010;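 active = thallium signal drop beyond 5 SD of the untreated control mean, on both duplicate plates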;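 note: plate controls were buffer only IC0 wells for no effect and SID17386958 at its maximal inhibitory level for full effect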
# TMEM16A reconf: TMEM16A chloride channel inhibitors, confirmation, cell-based, re-confirmation; 2,300 tested, 39% active; HEK293 TMEM16A/YFP-H148Q, iodide quench fluorescence; ionomycin added to raise cell calcium; shares compounds with TMEM16A inh; inhibition, % at 10 µM;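 active = mean duplicate percent inhibition, scaled so buffer wells are 0 and the reference blocker 100, over three buffer SD above buffer mean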
# TMEM16A Ca cntr: calcium mobilization in TMEM16A/YFP HEK293 cells, confirmation, counter-screen for TMEM16A inhibitor project; 2,300 tested, 2% active; calcium response (% of ionomycin), % at 10 µM; AID 652231, 2013; Fluo4 calcium mobilization; shares compounds with TMEM16A inh;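 active = duplicate-averaged calcium signal over 20% of the ionomycin maximum, relative to buffer baseline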;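 note: each well's signal is peak minus trough fluorescence divided by its pre-addition baseline; 0% = buffer wells and 100% = ionomycin wells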
# YFP-HEK293 quench: iodide YFP quench changes in parental YFP-HEK293, counter-screen for TMEM16A inhibitor project, cell-based. shares compounds with TMEM16A inh. 2,300 tested, under 10 active. YFP ratio F(max-min)/F0 at 10 µM. ionomycin. AID 652233, 2013;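 active = yellow fluorescent protein signal ratio exceeding the buffer control mean by over 5 SD of those controls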;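 note: ratio is mean of duplicate wells from kinetic YFP trace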
# ClC-1 rat inh: ClC-1 chloride channel inhibition, selectivity assay for TMEM16A inhibitor project, cell-based, voltage-dependent ClC-1; shares compounds with TMEM16A inh; CHO ClC-1-YFP, iodide influx fluorescence quench; iodide control reads 0, buffer control 100; ratio percent, % at 10 µM; 2,300 tested, under 10 active;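 active = duplicate-mean ratio percent above the mean of iodide-only control wells, which defines zero, plus 5 of their SD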;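 note: higher percent means stronger block of ClC-1 iodide influx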
# KCNK3 confirm: retest of human KCNK3 channel inhibitors, confirmation, CHO cells, FluxOR thallium flux, triplicate. shares compounds with KCNK3 block. FluxOR fluorescence; 0% buffer, 100% carvedilol maximal block. ratio percent of control, % at 10 µM. 2,400 tested, 99% active. AID 651638, 2012;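 active = ratio percent of control, averaged over triplicates, above buffer control mean plus 5 SD, cut at about 64% in these data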;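 note: ratio is the fluorescence rise from min to max over baseline after thallium stimulus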
# KCNK3 noninduced: thallium flux inhibition in non-induced cells, primary screen, counter-screen for KCNK3 inhibitor project, cell-based, non-induced KCNK3 line, FluxOR thallium, triplicate; shares compounds with KCNK3 block; non-induced KCNK3 parental cells; stronger effect = lower value; thallium flux ratio (lower = more inhibition) at 10 µM; 2,400 tested, 40% active; AID 651747, 2012;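 active = thallium flux ratio, averaged over three wells, more than 5 SD below the buffer control mean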;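 note: host cells are CHO cells without KCNK3 induction; ratio is peak minus trough fluorescence over baseline then normalized to buffer controls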
# * = called active by the depositor; i = inactive; · = not tested or not shown. Sampled rows, rich in hits. Any-hit rate of the full collection: about 3.5%.
SMILES,KCNK3 block,TMEM16A act,KCNK9 inh,TMEM16A inh,Kir21 block,KCNK9 inh conf,Kir21 sel,KCNK9 uninduced,KCNK3 confirm,KCNK3 noninduced,others
CCOC(=O)c1c(NC(=O)Cn2nc(C(F)F)cc2C(F)F)sc(C)c1C,-13*,i,-10*,i,-2.6,57%*,i,46%*,107*,i,
COC(=O)C(NC(=O)c1ccccc1C)(Nc1ncc(S(=O)(=O)c2ccc([N+](=O)[O-])cc2)s1)C(F)(F)F (stereo not drawn),i,i,i,i,0.34,i,i,i,·,·,
COC(=O)c1nnn(CC(=O)Nc2cccc(OC)c2)c1C(=O)OC,i,i,i,i,-0.43,·,·,·,·,·,
Nn1c(SCC(=O)Nc2ccc(Oc3ccccc3)cc2)nnc1C1CC1,i,i,i,i,1.1,i,i,i,·,·,
CCOc1cc(CNc2ccc3c(c2)OCCO3)cc(Br)c1OC,i,i,i,i,-1.2,i,i,i,·,·,
O=C(Nc1cccc(NC(=O)c2ccccc2Cl)c1)c1cccs1,i,i,-13*,i,-0.28,57%*,i,28%*,112*,i,
Cc1ccc2[nH]nc(C(=O)N3CCCC(C(=O)c4ccc(Cl)cc4)C3)c2c1 (stereo not drawn),i,i,i,i,0.24,i,i,i,·,·,
CCOC(=O)c1nn(-c2ccccc2)c(-c2ccccc2)c1C(=O)c1ccccc1,i,i,i,i,0.68,·,·,·,·,·,
CCCn1cnc2scc(-c3ccc(C)c(C)c3)c2c1=O,i,i,i,i,-0.92,i,i,i,·,·,
COc1ccc(Cc2noc(CN3CCN(Cc4cccc(Cl)c4)CC3)n2)cc1OC,i,i,i,i,0.02,·,·,·,·,·,
COC(=O)CSc1nc(N2CCCCC2)c2c(c1C#N)CCCC2,-11*,i,-10*,i,-2,38%*,i,35%*,104*,i,
CC(C)CN1CCC(=O)N(CCSc2ccc(Br)cc2)CC1,i,i,i,i,-1.4,i,i,i,·,·,
CCOC(=O)c1sc(-c2ccccc2)cc1NC(=O)CSc1nnnn1C,-12*,i,-11*,i,2,52%*,i,34%*,87*,i,
O=[N+]([O-])c1cc2c(cc1/C=N/Nc1nc(N3CCCC3)nc(N3CCCC3)n1)OCO2,i,i,i,i,0.37,i,i,i,·,·,
CCCSc1nsc(NC(=O)C(c2ccccc2)c2ccccc2)n1,-9*,i,-8.8*,i,-0.01,55%*,i,42%*,132*,0.12*,
Cc1cccc(-n2nc(C(=O)c3ccco3)cc(-c3nc4ccccc4[nH]3)c2=N)c1,i,i,i,i,1.2,i,i,i,·,·,
Cc1nc(NCCc2ccccc2)c2oc3ccccc3c2n1,-10*,i,-13*,25*,-0.17,56%*,i,i,131*,0.12*,TMEM16A reconf=i;TMEM16A Ca cntr=i;YFP-HEK293 quench=-1;ClC-1 rat inh=-24
COc1ccc(N(CC(=O)NCc2cccs2)S(=O)(=O)c2cccc(C)c2)cc1,i,i,·,·,·,·,·,·,·,·,
COc1cccc(OCCOCCOc2ccc(C)cc2[N+](=O)[O-])c1,i,i,i,i,0.02,i,i,i,·,·,
Cc1c(C)c2ccc(OCC(=O)Nc3ccccc3C(N)=O)cc2oc1=O,i,i,i,i,0.65,·,·,·,·,·,
O=C(Nc1ccc(O)c(-c2nc3ccccc3o2)c1)C1(c2ccccc2)CCCC1,-9.6*,i,-12*,i,-1,40%*,i,i,100*,i,
CN(C)CCN(C(=O)CCc1ccccc1)c1nc2c(F)cc(F)cc2s1,i,i,i,i,-0.18,·,·,·,·,·,
Cc1cc(Nc2ccc(Cl)cc2)n(-c2cccc(Cl)c2)n1,-9*,i,-8.2*,i,0.12,50%*,i,32%*,149*,0.15*,
Cc1cc(NC(=O)CSc2cc(Cl)ccc2Cl)n(-c2ccccc2)n1,-9.6*,i,-10*,i,-2.2,48%*,i,i,127*,0.14*,
O=C(C/C=N/OCc1ccc(Cl)cc1Cl)c1ccc(Cl)cc1,-9*,i,-15*,i,0.44,43%*,i,43%*,93*,0.15*,
CCC(C(=O)O/N=C(\N)c1cccc(C)c1)c1ccccc1 (stereo not drawn),-15*,i,-9.3*,i,-0.41,34%*,i,24%*,127*,0.15*,
COc1ccc(CCNC(=O)CN2C(=O)C(=O)N(C3CCCC3)C2=O)cc1OC,i,i,·,·,·,·,·,·,·,·,
COc1ccc(/C=C(\C#N)C(=O)OCC(=O)Nc2ccc(C(C)(C)C)cc2)cc1,i,i,i,i,0.41,·,·,·,·,·,
